Assay [1] is described as follows: compounds altering circadian rhythm period length – cell-based, LOPAC library, luminescence reporter (AID 2774).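 Note: values are relative to mean of DMSO wells on each plate.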 As to conditions: circadian reporter cells, at 7 µM, actives lie on both sides.
Assay [2] has as its system Hepatitis C virus NS3 helicase. In words: blockers of NS3h binding to ssDNA – biochemical, fluorescence polarization, LOPAC1280 library, primary screen (AID 687035; in the data active = inhibition above about 37%). The conditions noted are these: Purified HCV NS3 helicase, Cy5-dT15 ssDNA binding fluorescence polarization; stronger effect = higher value; concentration not given here. On the technique in general: Polarisation of emitted light reports the rotation of a fluorescent probe.

Assay [3] can be described thus: compounds altering Cy5-DNA-NS3h complex signal – biochemical, LOPAC1280, artefact control for HCV NS3 helicase inhibitor project (AID 687037). As to conditions: Cy5-DNA-NS3h complex fluorescence interference counterscreen.
Assay [4] has as its system Aerobactin synthetase IucA (Klebsiella pneumoniae). The assay is described as follows: inhibition of K. pneumoniae IucA enzyme – biochemical, Tocris library, absorbance (AID 1345561).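 Note: 100% = enzyme without compound and 0% = no enzyme.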 The conditions noted are these: purified IucA enzyme assay, absorbance (OD) read-out; stronger effect = lower value;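 tested at 8 µM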.
Assay [5] concerns Aerobactin synthetase IucA (Klebsiella pneumoniae, hypervirulent). The assay is described as follows: biochemical IucA inhibition screen of LOPAC library by absorbance (AID 1346212).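 Note: 100% = no compound wells and 0% = no enzyme wells.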 The conditions noted are these: IucA enzyme assay, absorbance (OD) readout; stronger effect = lower value;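 tested at 8 µM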.
Assay [6] is described as follows: viability loss with induced miR-34 in A549 – imaging, A549 dox-inducible miR-34, nuclei and caspase counts, primary screen (AID 1347080;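 active = compounds whose cell count with miR-34 switched on is under 0.7 times the count with it off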). The conditions noted are these: A549 miR-34 inducible, Hoechst nuclei count, 48 h.
The nature of assay [7]: blockers of cellular phospholipid synthesis – cell-based, LOPAC library, screen 4, primary screen (AID 1347384). As to conditions: animal cells, phospholipid biosynthesis inhibition screen; at 10 µM.
A short description of assay [8]: galactose survival enhancers in mitochondrial complex I cybrids – cell-based, galactose medium, ATP luminescence, primary screen (AID 1645843;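 active = z-score of at least 1.8 in each of two replicates, scored against plate mean and spread of sample wells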;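 note: positive z means more ATP and so rescue of galactose-driven cybrid death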). As to conditions: complex I mutant cybrid cells, 72 h, stronger effect = higher value.
Assay [9] can be described thus: P. berghei load reduction in hepatocytes – cell-based, HepG2, luciferase luminescence, HepG2 viability, primary screen (AID 624349; in the data active = parasite load remaining mostly below about 12%, no sharp cut-off; inactive = mostly above about 10%;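 note: 100% = mean of DMSO negative control wells on the same plate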). The conditions noted are these: P. berghei liver stage in HepG2, luciferase luminescence, concentration not given here; parasite load remaining: stronger effect = lower value; viability: measured here: HepG2 viability without parasites.
A short description of assay [10]: EMT-state selective cytotoxicity in co-culture – imaging, PC-3E GFP, TEM4-18 mCherry, primary screen (AID 1345086;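 active = compounds killing one labelled cell type while sparing the other, by normalised counts and ratio limits, not self-fluorescent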;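 for all read-outs here: cells exposed to compound for 72 h before imaging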;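 for red/green cell ratio (normalised): normalised mesenchymal count divided by normalised epithelial count so high means epithelial killing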). As to conditions: PC-3E GFP / TEM4-18 mCherry co-culture, imaging cell counts, at 1 µM; for red/green cell ratio (normalised): actives lie on both sides.
Assay [11] is described as follows: MELAS cybrid and Rieske KO viability enhancers – cell-based, MELAS cybrids, Rieske KO mouse fibroblasts, CellTiter-Glo, primary screen (AID 1508586;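 active = mean z-score across replicates of 1.96 or higher in either the MELAS or the Rieske mutant cell line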;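 note: z relative to plate mean and SD of compound and empty wells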). As to conditions: low glucose.
[12] abbreviates: stronger effect = lower value, cell number ratio, induced over uninduced.
The mark [13] stands for this setting: measured here: relative caspase fold change +Dox/-Dox.
The mark [14] stands for this setting: measured here: total cells with miR-34 induction, stronger effect = lower value.
Setting [15] is: measured here: total cells without miR-34 induction.
[16] abbreviates: measured here: epithelial PC-3E GFP cell survival.
Setting [17] is: measured here: mesenchymal TEM4-18 mCherry cell survival.

“And” between values parts separate entries of the source, which are not always exact repeats. Equal entries are not always repeated. The source made the active and inactive calls. Unless noted, the rule behind the calls is not given here.

What is called inhibition is the drop in the measured response relative to a control, in per cent. Usually remaining activity stands for the signal under treatment as a percentage of the control signal. For the compound `C[C@@H](N)Cc1cnc[nH]1`, the period change in [1] was -0.03 h (inactive). Moreover, in assay [2], the inhibition was -1% (inactive). Also, in assay [3], the fluorescence ratio (interference) is 1 (inactive). In addition, the remaining activity in assay [4] is 120% (inactive); in assay [5], 105% (inactive). In addition, the fold change was 0.943 (inactive) in assay [6] (stronger effect = lower value); 1.02 (inactive) in assay [6] (setting [12]); 0.922 and 0.657 in [6] (setting [13]). The cell count was 9840 and 7980 in assay [6] (setting [14]); 10400 and 7800 in assay [6] (setting [15]). Besides, in assay [7], the compound was called inactive. Also, the z-score in assay [8] is 0.195 (inactive) and -0.325 (inactive).

For `CCCN(CCC)C1Cc2cc(OC)c(OC)cc2C1`, the period change in [1] was -0.045 h (inactive). Besides, in [2], the inhibition was -2% (inactive). Moreover, the fluorescence ratio (interference) in assay [3] was 1 (inactive). For the same compound, the figures for the remaining activity in assay [4] and in assay [5] were 120% (inactive) and 106% (inactive), respectively. Besides, the fold change in [6] (stronger effect = lower value) was 0.979 (inactive) and 0.907 (inactive); in assay [6] (setting [13]), 0.924 and 0.563. The cell count was 9280 and 9110 in assay [6] (setting [14]); 9480 and 10000 in assay [6] (setting [15]). Also, the compound was classed as inactive in assay [7]. Moreover, in assay [8], the z-score was 0.43 (inactive) and 0.01 (inactive).

As usually defined, the viability is a per cent measure of how many cells are alive, often set against a control. Turning to `COc1cc2c(c(OC)c1OC)-c1ccc(O)c(=O)cc1C(N)CC2` (configuration not stated), in assay [9], the parasite load remaining is 59.8% (inactive). In assay [9], this compound showed a viability of 94.7%. For the same compound, the red/green cell ratio (normalised) in [10] was 0.78 (inactive). The normalised cell number stood at 1.21 in [10] (setting [16]) and 0.95 in [10] (setting [17]).

Consider `CC(C)(C)c1o[nH]c(=O)c1CC(N)C(=O)O` (configuration not stated), for which, in assay [1], the period change is -0.635 h (inactive). The inhibition in assay [2] was -1% (inactive). Besides, in assay [3], the fluorescence ratio (interference) is 1 (inactive). Also, the remaining activity in assay [4] is 108% (inactive); in assay [5] it was 110% (inactive). Moreover, the fold change in [6] (stronger effect = lower value) is 1 (inactive) and 0.891 (inactive); in [6] (setting [13]) it was 1.8 and 0.776. The cell count in assay [6] (setting [14]) was 10700 and 8780; in [6] (setting [15]), 10700 and 9850. The compound was called inactive in assay [7]. Further, the z-score in assay [8] is -0.285 (inactive) and -0.155 (inactive).

Regarding `C[C@]12CC[C@H](OC3OC(O)C(O)C(O)C3O)C=C1CCC1C2CC[C@]2(C)[C@@H](c3ccc(=O)oc3)CC[C@]12O` (some centres not stated), the parasite load remaining in assay [9] was -0.075% (inactive). In assay [9], this compound returned a viability of 22.8%. In addition, the red/green cell ratio (normalised) in assay [10] (counts scaled to control wells, 1 = unselective) is 0.18 (inactive). For the same compound, the figures for the normalised cell number in assay [10] (setting [16]) and in [10] (setting [17]) were 0.18 and 0.03, respectively. The figures for the fold change in [6] (setting [12]) and in [6] (setting [13]) were 0.742 (inactive) and 0.885, respectively. For the same compound, the cell count in assay [6] (setting [14]) was determined as 150; in [6] (setting [15]) it was 202.

Take `S=C(NC1CCCCC1)N1CCC(c2cnc[nH]2)CC1`: in assay [1], the period change is -1.93 h (inactive). Further, the inhibition in assay [2] was -3% (inactive). Further, in [3], the fluorescence ratio (interference) was 0.9 (inactive). Moreover, the remaining activity in [4] is 89.7% (inactive); in [5], 99.4% (inactive). The fold change in assay [6] (stronger effect = lower value) is 0.921 (inactive); in assay [6] (setting [12]) it was 0.93 (inactive); in assay [6] (setting [13]), 1.06 and 0.678. Moreover, the cell count in [6] (setting [14]) was 8920 and 7940; in assay [6] (setting [15]), 9690 and 8540. For the same compound, in [7], the result was inactive. The z-score in assay [11] (MELAS cybrid survival, CellTiter-Glo 48 h, stronger effect = higher value) is 0.603 (inactive); in [11] (Rieske KO mouse fibroblast survival, CellTiter-Glo 72 h), 0.478; in assay [8] it was -0.46 (inactive) and -0.595 (inactive).

(Values after PubChem BioAssay.)
